Compounds without any hit were thinned out: in the full panel of roughly 79,000, 15% have a hit. Values without a mark were called inactive. Cut-off read from the data, not from the text of the source: active = growth inhibition above about 70%; inactive = the rest. Where a SMILES comes first, the peptide text is derived from it. Bridges are numbered along the chain shown (N, C = ends). The star is where a group is joined. Cbz = O=C(OCc1ccccc1)*; OBn = c1ccc(CO*)cc1
Assay: NCI Yeast Anticancer Drug Screen. Data for the mlh1 rad18 strain (AID 175)
Details: S. cerevisiae mlh1 rad18 strain growth inhibition; at 50.0 µM; active compounds read high
Summary of the method: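 Compound-treated yeast growth, normalised to vehicle controls. Strain bears defined DNA repair mutations.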

| SMILES | growth inhibition [%] |
| --- | --- |
| CSC(=Nc1nnc(-c2ccc([N+](=O)[O-])cc2)s1)SC | -47 |
| BrCCCOc1ccccc1Br | 14.2 |
| Clc1cccc(NNc2cccc(Cl)c2)c1 | -25.9 |
| CCCCCCCCCCCCCCCC(=O)OCC(=O)O | 1.3 |
| O=C1CSC(=O)N1 | -41.5 |
| CC(C)OC(=O)Nc1ccc(F)c(F)c1 | 20.1 |
| CC(C)CN1CC(C)C(=O)NC1=O (stereo not given) | 5.4 |
| COc1ccc2cc(C(=O)CCC(=O)O)ccc2c1 | 0.25 |
| CC(C)C1NC(C(=O)O)C(C)(C)S1 (stereo not given) | -16.1 |
| CCCc1c(Cl)nc(Cl)nc1Cl | -22.4 |
| O=C1C(N=Nc2ccccc2)Sc2nc3ccccc3n21 (stereo not given) | -9.1 |
| CCOC(=O)CC(=O)CC | 3.25 |
| CCOC(=O)c1c2ccc(/C=C/c3ccccn3)ccc-2c(C(=O)OCC)c1N | -3.1 |
| CC(=O)NCC1(c2ccccc2)CCN(Cc2ccccc2)CC1 | -14.2 |
| O=C(Nc1ccccc1Cl)c1ccccc1O | -16.4 |
| BrCCCCCCCCCBr | 29.1 |
| COc1ccc(Nc2nc(NNC(=O)Cc3ccccc3)nc(NNC(=O)c3ccncc3)n2)cc1 | 30.4 |
| CCN(CC)Cc1cc(C)c(O)c(N=Nc2cc(OC)c(N=Nc3ccc([N+](=O)[O-])cc3)cc2OC)c1C | 50.1 |
| CCNC(=S)NC1CCCCC1 | 12.3 |
| CC(=O)CC(=O)NCc1ccc2c(c1)OCO2 | -11.8 |

| SMILES | growth inhibition [%] |
| --- | --- |
| COC(=O)C1CCC(=O)NCCCCC(NC(=O)C(CC(=O)OCc2ccccc2)NC(=O)OCc2ccccc2)C(=O)N1 (stereo not drawn) (Cbz-Asp(OBn)-Lys-Glu-OMe; lactam 2-3; configuration not given here) | -23.7 |
| O=C(O)C(c1ccccc1)C(F)(F)F (stereo not given) | 0.85 |
| COc1cc(/C=C/C(=O)N[C@@H]2C(=O)N3[C@@H]2SC(C)(C)[C@@H]3C(=O)O)cc(OC)c1OC | -43.9 |
| CC1=NN(c2nc(N)nc(CSc3cc(Cl)c(C)cc3S(N)(=O)=O)n2)C(C)(C)C1 | -4.95 |
| O=C(Oc1ccc(Cl)cc1)c1ccccc1 | -25.6 |
| COC(=O)C1=CCOc2c1c(C(=O)OC)nn2C | 24.9 |
| C/C=C/C(=O)NN | 25.8 |
| C=C(NC(C)=O)C(=O)O | 4.15 |
| O=C1c2ccccc2C(=O)c2c1nnn2-c1ccccc1 | -2.15 |
| CC1=C(c2ccccc2)CON(c2ccccc2)C1 | -9.2 |
| CC(C)(C)N=Cc1ccccc1[O-].CC(C)(C)N=Cc1ccccc1[O-].[Co+2] | -5.85 |
| Cc1c(C)c(O)c(C)c(C)c1O | 11.4 |
| NC(N)=NS(=O)(=O)c1ccc(NC(=O)c2cccc3c(N)c4ccccc4nc23)cc1 | -10.2 |
| O=C(NO)/C(CC(=O)c1ccc(O)cc1)=N\O | 4.7 |
| C/C(=N\N(C)/C=N/S(C)(=O)=O)c1ccccc1 | -3.25 |
| O=C(O)C#Cc1ccccc1 | 0.3 |
| O=C(NCc1ccccc1)NCc1ccccc1 | -4.5 |
| CN1CCCCC1CCN1CCCCC1 (stereo not given) | 1.3 |
| O=c1cnc(=O)[nH][nH]1 | -5.4 |
| COc1ccc(-n2nnnc2C2(Nc3ccccc3)CCN(Cc3ccccc3)CC2)cc1 | 10.4 |

Source: PubChem BioAssay (NCI)
